Compound activity deposited in PubChem by several laboratories.
PrP UTR inh: suppresses PrP 5' UTR mRNA reporter expression; inhibition, % (test concentration not listed); 340,000 tested, 0.35% active; cell-based PrP 5' UTR mRNA reporter, plate reader; AID 488862; in the data active = inhibition above about 52%; also: 0 = median of the neutral control wells
PrPC surface inh: reduces human prion protein on the cell surface; inhibition, % at 13.8 µM; 370,000 tested, 0.43% active; P04156; cell surface PrPC, TR-FRET read-out; in the data active = inhibition above about 24%; also: 0% = median of the test wells and 100% = reference compound wells
SSB-PriA inh: blocks PriA binding to SSB C-terminal tail | inhibition, % at 33 µM | 430,000 tested, 0.6% active | AlphaScreen SSBct-PriA binding, biotinylated peptide; in the data active = inhibition mostly above about 37%, no sharp cut-off; inactive = mostly below about 20%;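 also: plate controls were negative control peptide for no effect and reference peptide for full effect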
PfHsp40 yeast: compounds rescuing yeast from Plasmodium falciparum HSP40 toxicity; S. cerevisiae expressing PfHsp40, growth rescue, ATP luminescence; growth rescue, % at 12.5 µM; 340,000 tested, 0.68% active; in the data active = growth rescue above about 28%, passing the limit was not always enough;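 also: yeast W303a lacking pdr1 and pdr3 grown in galactose medium; growth measured after three days at 30 °C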
BH1578 lux ind: inducers of Vibrio cholerae quorum light production without autoinducers. V. cholerae BH1578 lux reporter, luminescence, 6 h. activation, % at 18.7 µM. 350,000 tested, 0.16% active. AID 588436; in the data active = activation mostly above about 9.7%, no sharp cut-off
SARS 3CLpro inh: SARS-CoV 3CLpro protease inhibition; recombinant SARS-CoV 3CLpro, quenched FRET peptide cleavage; inhibition, % at 6 µM; 290,000 tested, 0.14% active; in the data active = inhibition above about 12%
The depositor's hits bear a star; i = inactive; · = not tested or not shown; + = active, no number. This is a sample that favours compounds with a hit; in the whole collection about 1.6% have one here.

SMILES | PrP UTR inh | PrPC surface inh | SSB-PriA inh | PfHsp40 yeast | BH1578 lux ind | SARS 3CLpro inh
O=C(Cn1c(=O)oc2ccccc21)NCCc1nc2c(c(C(F)(F)F)n1)CCCC2 | · | · | -9 | · | · | ·
CCOC(=O)[C@@H]1[C@H]2COc3cc(OC)ccc3[C@@H]2N2C(=O)N(c3cccc(C)c3)C(=O)[C@]12C | -6 | -6 | -2 | 65* | 0 | ·
O=c1[nH]c(=O)n(C2CCCCCC2)c(O)c1C=NC1CCN(Cc2ccccc2)CC1 | -17 | -5 | -3 | 0 | 38* | 0
O=C(O)c1cc(-c2ccc(N3CCOCC3)cc2)nn1-c1ccc(F)cc1F | -20 | 8 | 8 | 40* | i | 0
S=C(NNc1ccnc2cc(Cl)ccc12)Nc1ccccc1Cl | -27 | 8 | 40* | -1 | -3 | 7
CCOCC(=O)NCCn1ncc2c(=O)n(Cc3cccc(Cl)c3)cnc21 | · | · | -10 | · | · | ·
CC(C)(C)C(C(Oc1ccc(Cl)cc1)n1cncn1)n1nnnc1C(c1cccc(Cl)c1)N1CCCCC1 (stereo unspecified) | · | · | · | · | · | -1
CCC(C(=O)N1CCN(c2ccc(-c3ccccn3)nn2)CC1)c1ccccc1 (stereo unspecified) | · | · | 80* | · | · | ·
CC(=O)Nc1ccc(N2CCCCC2)cc1 | -15 | 0 | -5 | 0 | i | -9
Cc1cccnc1NC(=S)Nc1ccc(F)cc1F | -33 | -1 | -1 | 1 | i | -1
COc1ccc(CCCC(=O)NCCc2ccccc2)c(C)c1 | -21 | 0 | -15 | 40* | 1 | 5
CCCc1ccc(-c2csc(NC(=O)C3=COCCO3)n2)cc1 | -73 | -1 | -13 | 50* | 0 | ·
COc1cc(C=NNC(=O)CC#N)ccc1OC/C=C/c1ccccc1 | · | · | 68* | · | · | ·
CCCCCCCCNC(=O)/C(C#N)=C/c1ccccc1[N+](=O)[O-] | -5 | 2 | 6 | 355* | 0 | -1
COc1ccc(C(=O)OCC(=O)NC2CC2)cc1 | · | -9 | · | · | 0 | ·
COc1ccc(OC)c(CNc2ccc3c(c2)CCC3)c1 | -18 | 6 | 23 | -1 | 0 | 0
CCCCCc1ccc(OCCC[n+]2ccccc2)c(CCCCC)c1 | -12 | 8 | -3 | 6 | -1 | 3
CCOC(=O)C1=NN(c2ccccc2)C(=O)/C1=C\c1ccc(N(C)C)cc1 | -5 | 4 | -5 | 81* | -6 | 0
O=C(NCCCn1ccnc1)C(=O)NCC1OCCN1S(=O)(=O)c1ccc([N+](=O)[O-])cc1 (stereo unspecified) | · | · | 80* | · | · | ·
COc1ccc(C(=O)NNC(=S)NC(=O)c2ccco2)cc1 | 3 | 6 | 3 | 4 | -2 | -4
CCCCCCC[n+]1ccc(-c2cc[n+](CCCCCCC)cc2)cc1 | -42 | -62 | -24 | 0 | 0 | 3
Nc1nc(-c2ccccc2)c(-c2ccccc2)s1 | -20 | -5 | 14 | -1 | -1 | 0
O=C(CCc1csc(NC(=O)Nc2cccc(Cl)c2)n1)NC1CCCC1 | · | · | -2 | · | · | ·
N#CCCN1CCN(C(=S)c2ccc(-c3cccc(C(F)(F)F)c3)o2)CC1 | · | · | 16 | · | · | ·
COC(=O)C1C(C)=NC2=C(C(=O)CC(C)(C)C2)C1c1c(F)cccc1F (stereo unspecified) | · | · | -16 | · | · | ·
SMILES | PrP UTR inh | PrPC surface inh | SSB-PriA inh | PfHsp40 yeast | BH1578 lux ind | SARS 3CLpro inh
CCCNC(=O)c1ccc2c(=O)c(O)c(-c3ccc(Cl)c([N+](=O)[O-])c3)[nH]c2c1 | -4 | -11 | -23 | 210* | 1 | ·
ClCc1nc2ccccc2n1Cc1ccccc1 | -11 | 9 | -12 | 0 | 0 | 2
COc1cc(/C=N/NC(=O)CC#N)ccc1OCc1ccccc1 | · | · | + | · | · | ·
CCN1CCCc2cc(CCNC(=O)c3ccc(OC)c(OC)c3)ccc21 | · | · | 64* | · | · | ·
COc1ccc(C)cc1Nc1n[n+](-c2ccccc2)c(-c2ccc(NC(C)=O)cc2)s1 | -11 | -1 | 47* | 0 | 0 | 4
CCc1ccc(Nc2n[n+](-c3ccccc3)c(-c3ccc(SC)cc3)s2)cc1 | -16 | -9 | 66* | 0 | i | 3
CCC(=NNC(=O)c1ccccc1O)c1c(O)n(C2CCCCC2)c(=O)[nH]c1=O | · | · | -9 | · | · | ·
COc1cccc(N2C[C@@H](C(=O)Nc3c(C(=O)Nc4ccc5c(c4)OCCO5)oc4ccccc34)CC2=O)c1 | · | · | 69* | · | · | ·
COc1cc(C(=O)Nc2nnc(SCC(=O)c3ccccc3)s2)c([N+](=O)[O-])cc1OC | · | · | 11 | · | · | ·
O=S(=O)(Cc1ccco1)C1CCN(S(=O)(=O)c2ccccc2F)CC1 | · | · | 83* | · | · | ·
O=C(Oc1ccc2c(c1)OCC2=O)c1ccccc1 | -36 | -3 | -10 | 0 | i | 2
COc1ccc(CN2C(=O)C(Cc3ccccc3)Nc3ncnc(N4CCOCC4)c32)cc1 (stereo unspecified) | -28 | 6 | 2 | 45* | i | ·
